High-throughput results as filed in PubChem.
AmpC detergent: blocks E. coli AmpC beta-lactamase in detergent assay; P00811; AmpC hydrolysis of nitrocefin, absorbance 480 nm, 0.01% Triton; hit rate 0.041% among 370,000; Potency, µM (doses to about 114 µM), for inactives: top-dose activity change, negative = inhibition, most hits filed as inhibitors;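 further: 0% = no-compound wells and -100% = no-enzyme wells; nearly all actives have a fitted effect of over 25% in size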
Target sequence (P00811 whole entry, looked up): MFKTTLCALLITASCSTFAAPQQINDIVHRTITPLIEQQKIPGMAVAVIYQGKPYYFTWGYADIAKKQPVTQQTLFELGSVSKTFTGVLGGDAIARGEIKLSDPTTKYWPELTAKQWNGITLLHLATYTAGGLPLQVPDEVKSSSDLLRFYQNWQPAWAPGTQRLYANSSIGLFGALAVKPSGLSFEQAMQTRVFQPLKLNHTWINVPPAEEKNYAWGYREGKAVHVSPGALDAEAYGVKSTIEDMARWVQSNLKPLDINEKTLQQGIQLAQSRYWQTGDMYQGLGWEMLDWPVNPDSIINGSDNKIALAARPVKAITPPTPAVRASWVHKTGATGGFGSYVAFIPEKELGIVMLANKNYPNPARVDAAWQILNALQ
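20 mM phosphate pH 7.0 + 0.01% (detergent screen) or 0.0001% Triton X-100; 5.3 nM AmpC reagent; cpd preinc 15 min RT; nitrocefin (800 uM stock) to start; A480 q20 s × 4 min; Activity was normalised to no-enzyme and no-compound control wells.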
AmpC no deterg: AmpC beta-lactamase inhibition without detergent | P00811 | AmpC nitrocefin hydrolysis, absorbance 480 nm, 0.0001% Triton | Potency, µM (doses to about 57.1 µM), without a hit: at the top dose activity change, negative = inhibition, most hits filed as inhibitors | hit rate 0.52% among 330,000;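 further: plate controls were no compound for no effect and no enzyme for full effect; nearly all actives have a fitted effect of over 20% in size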
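20 mM phosphate pH 7.0 + 0.01% (detergent screen) or 0.0001% Triton X-100; 5.3 nM AmpC reagent; cpd preinc 15 min RT; nitrocefin (800 uM stock) to start; A480 q20 s × 4 min; Activity was normalised to no-enzyme and no-compound control wells.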
HCV inh: blocks hepatitis C virus. hit rate 3.4% among 340,000. Potency, µM (doses to about 41.8 µM), inactives show top-dose activity change, negative = inhibition, actives largely listed as inhibitors. Huh7.5.1 HCVcc-Cre infection, luciferase reporter, 44 h. AID 651820
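Infectious HCVcc-Cre (~0.5 moi) was added to cells just after compound, with cells seeded 4 h earlier at 1,000 per well. Luciferase activity after 44 h culture reported infection; substrate was incubated 15 min at room temperature before reading.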
Pf growth 96h: P. falciparum growth inhibition at 96 hour, primary screen for plastid delayed-death inhibitors | Potency, µM (highest dose often 28.7 µM), inactives show at the highest dose activity change, negative = inhibition, most hits filed as inhibitors | AID 504834 | P. falciparum luciferase reporter growth, 96 h | hit rate 6.9% among 320,000
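Parasite growth measured via integrated firefly luciferase reporter in P. falciparum. Infected erythrocytes at 2% hematocrit, 0.05% parasitemia final were treated 96 hours at 37 C under 5% CO2, and luminescence was read.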
Pf growth 48h: P. falciparum growth inhibition at 48 hours (one generation). hit rate 5.9% among 310,000. P. falciparum luciferase growth in erythrocytes, 48 h. Potency, µM (highest dose often 28.7 µM), for the others: top-dose activity change, negative = inhibition, usual class: inhibitors
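A one-generation exposure of luciferase-tagged malaria parasites in RPMI 1640/Albumax erythrocyte culture, 37 C and 5% CO2. Inhibition is inferred from decreased luminescence after adding detection reagent.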
AMA1 RON2 block: inhibitors of Plasmodium falciparum AMA1-RON2 interaction. AlphaScreen AMA1-biotinylated RON2 peptide binding. hit rate 0.2% among 360,000. Potency, µM (top dose mostly 58.2 µM), for the others: top-dose activity change, negative = inhibition, hits mostly inhibitors. AID 720542;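 further: 0% = vehicle wells and -100% = peptide control; nearly all actives have a fitted effect of over 45% in size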
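AMA1 (3D7) with his tag at 25 nM final met compounds first, then biotinylated RON2 peptide at 25 nM; detection used donor plus acceptor beads, 10 µg/mL apiece, read by AlphaScreen after 30 min at room temperature.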
Starred values were filed as active, the others as inactive; ? = inconclusive; nt = no result shown; [ ] = remark or other dose. Rows were chosen to be rich in hits. Some 11% of all compounds tested hit in one or more screens of this group. The call rests on the fitted dose curve; in most records, active means well fitted curve in the direction sought with a large enough effect; inconclusive means small, poorly fitted or top-dose-only effect, or another doubt; inactive means no such curve, though single readings can be large; an effect the other way counts as inactive or inconclusive. Unless noted, on the % scale 0 is the no-effect control and ±100 the full control effect; potency means the concentration at half of the fitted maximal effect.

SMILES	AmpC detergent	AmpC no deterg	HCV inh	Pf growth 96h	Pf growth 48h	AMA1 RON2 block
Cc1ccc2[nH]c(C(=O)NCCN3CCCC3)cc2c1	1%	-4%	-18%	12µM*	?	0%
O=C(CSC1=Nc2ccccc2C2=NC(Cc3c[nH]c4ccccc34)C(=O)N12)NC1CCCCC1 (centres undefined)	?	41%	-27%	nt	nt	5%
CCn1c(-c2ccccc2Cl)nn(CC(=O)Nc2cc(Cl)ccc2Cl)c1=S	-6%	1%	13µM*	10µM*	?	-16%
Cc1cc(N)ccc1-n1c(C)ccc1C	-11%	-1%	1%	11%	7.4µM*	-5%
CC(Sc1nc(-c2ccccc2)c(C#N)c(=O)[nH]1)C(=O)Nc1ccc(F)cc1 (centres undefined)	5%	nt	nt	nt	nt	nt
CCOCCn1c(SCc2ccc(F)cc2)nc2c1c(=O)[nH]c(=O)n2C	?	5%	-23%	?	nt	11%
CCOc1cc(N2CCOCC2)c(OCC)cc1NC(=O)c1cc(C)cc(C)c1	7%	-4%	3.5µM*	?	13µM*	-12%
Cc1ccc(CNC(=O)c2ccc3c(c2)nc(C)n3-c2cccc(F)c2)cc1	2%	nt	nt	nt	nt	nt
C=C(C)CSc1nc2sc3c(c2c(=O)n1-c1ccccc1)CCN(C)C3	-6%	98%	?	0.83µM*	1.5µM*	18%
Cc1ccc(NC(=O)c2ccc3snnc3c2)cc1Cl	18%	nt	nt	nt	nt	nt
CC(=O)Nc1ccc(NC(=O)C2CCN(C(=O)NC3CCCCC3)CC2)cc1	-2%	-11%	6%	5.2µM*	-3%	1%
CNC(=O)C1CCC(Cn2c(=O)c3sccc3n(CC(=O)NCc3ccc(F)cc3)c2=O)CC1 (centres undefined)	3%	nt	nt	nt	nt	nt
COc1ccc(CCNC(=O)CSc2n[nH]c(N)n2)cc1	100µM*	-23%	-12%	0%	45%	2%
CCN(CCCNC(=O)c1cc(Nc2ccc(OC)cc2OC)nc2ccccc12)c1cccc(C)c1	-12%	nt	nt	nt	nt	nt
Cc1ccc(CNC(=O)CSc2ncc3c(n2)-c2ccc(Cl)cc2N(Cc2ccccc2)S3(=O)=O)cc1	-5%	nt	nt	nt	nt	nt
CC(C)c1ccc(-c2noc(SCC(=O)N3CCCCC3C)n2)cc1 (centres undefined)	6%	nt	nt	nt	nt	nt
O=C(O)CO.[NH2-].[NH2-].[Pt+2]	nt	nt	nt	1%	12%	nt
COc1ccc(C)cc1NC(=O)c1ccc2c(SCC(=O)O)c3c(nc2c1)CCCC3	1%	-55%	-12%	8.3µM*	?	-3%
Cc1ccc(S(=O)(=O)N2CCC(C(=O)NCC3CC3)CC2)cc1	?	-2%	2%	0%	5.9µM*	3%
COC(=O)CN(c1ccccn1)S(=O)(=O)c1ccccc1	-17%	-6%	-1%	2.3µM*	23%	-2%
COc1ccc(S(=O)(=O)N2CCC(C(=O)NC(c3nc4ccccc4[nH]3)C(C)C)CC2)cc1 (centres undefined)	?	-15%	-3%	?	10µM*	-2%
Cc1nc(NC2=NCN(CCCN3CCOCC3)CN2)nc2c(C)cccc12	-5%	-3%	7.1µM*	-6%	2.3µM*	35%
CCSc1nsc(NC(=O)Nc2ccccc2Cl)n1	nt	nt	-19%	nt	nt	2%
CCC(CO)Oc1cc(NCc2ccccc2)c2ncn(C(C)C)c2c1 (centres undefined)	nt	125%	?	nt	nt	-2%
O=C(Nc1ccccc1Cl)C1CCN(c2nc3ccccc3nc2C(F)(F)F)CC1	-7%	nt	nt	nt	nt	nt
SMILES	AmpC detergent	AmpC no deterg	HCV inh	Pf growth 96h	Pf growth 48h	AMA1 RON2 block
CN(C)S(=O)(=O)c1cccc(-c2nn(-c3ccccc3)cc2/C=C2\SC(=S)NC2=O)c1	-14%	-59%	-9%	2.6µM*	4.7µM*	4%[11.6 µM]
FC(F)(F)c1cc(C(F)(F)F)c2ccc(N3CCN(c4ccc(Cl)cc4)CC3)nc2n1	1%	-15%	13%	28%	36%	-4%
C=CCn1c(-c2ccc([N+](=O)[O-])cc2)n[nH]c1=S	-3%	-50%	3%	2.3µM*	2%	41%
CCOc1ccc(NC(=O)CCc2nc3cccnc3n2Cc2ccc(OC)cc2)cc1	0%	nt	nt	nt	nt	nt
NS(=O)(=O)c1ccc(N/N=C/c2cn(-c3ccccc3)nc2-c2ccccc2)c([N+](=O)[O-])c1	-14%	-33%	10µM*	?	4.1µM*	-13%
CC(C)CCn1c(=O)c2sccc2n2c(CCCC(=O)NC3CCC(C)CC3)nnc12 (centres undefined)	22%	nt	nt	nt	nt	nt
COc1ccc(S(=O)(=O)c2c(Nc3ccc(F)cc3)sc(C(=O)c3ccc4c(c3)OCO4)c2N)cc1	13%	nt	nt	nt	nt	nt
CCc1ccc(S(=O)(=O)c2c(C(=O)c3ccc(C)c(C)c3)cnc3ccccc23)cc1	-14%	nt	nt	nt	nt	nt
COc1cccc(/C=N/NC(=O)c2cc3c(OC)ccc(OC)c3[nH]2)c1O	-11%	4%	2.5µM*	?	nt	16%
Cc1c(NC(=O)C2CCCN2S(=O)(=O)c2ccc(Cl)cc2)c(=O)n(-c2ccccc2)n1C (centres undefined)	-11%	-11%	0%	?	nt	36%
COc1ccc2[nH]c(C(=O)N/N=C/c3ccc(O)cc3O)cc2c1	-7%	-20%	?	?	6.6µM*	65%
COc1ccc(-c2cc(C(C)=O)c(C)n2CCC(=O)Nc2ccc(C(F)(F)F)cc2)cc1	-4%	nt	nt	nt	nt	nt
Cc1ccc(S(=O)(=O)Nc2cccc(-c3ccc(N4CCC(C)CC4)nn3)c2)s1	-3%	nt	nt	nt	nt	nt
COc1ccc(OC)c(CCNC(=O)C(C)n2nc(C)c3c(C)n(-c4ccc(C)cc4)nc3c2=O)c1 (centres undefined)	2%	49%	2.8µM*	?	?	-3%
Cc1ccc(S(=O)(=O)N2CCCc3cc(NC(=O)c4ccccc4Cl)ccc32)cc1	-3%	nt	nt	nt	nt	nt
O=C(NC1C2CC3CC(C2)CC1C3)C1CC1 (centres undefined)	-3%	-4%	14%	27%	7.4µM*	4%
CC1(C)CC(=O)C2=C(C1)N1C(=C(C#N)C2c2ccc(Cl)cc2)N=C(N)c2ccccc21 (centres undefined)	?	-30%	8.9µM*	13µM*	?	-12%
COc1ccc(CNC(=O)C(C)N(Cc2ccccc2OC)C(=O)c2snc(C(N)=O)c2N)cc1 (centres undefined)	2%	-6%	10µM*	21%	?	-3%
Cc1ccnc(NC(=O)c2ccc([N+](=O)[O-])s2)c1	0%	-10%	3.5µM*	7.4µM*	?	41%
